Compound activity as filed in PubChem.
An excerpt weighted towards active compounds, which were near 11% of everything screened.
USP17 block: inhibitors of human USP17 deubiquitinase; purified USP17, Ub-rhodamine cleavage fluorescence, 3 h; inhibition, % at 50 µM; actives 6.5% (n = 47,000); AID 1645855, 2021
OTUD3 block: inhibitors of human OTUD3 deubiquitinase. purified OTUD3, Ub-rhodamine fluorescence, 2 h. actives 0.7% (n = 47,000). inhibition, % at 25 µM. OTU domain-containing protein 3 (Homo sapiens), Q5T2D3. AID 1645858, 2021
Target sequence (Q5T2D3 whole entry, looked up, the tested form may be a part): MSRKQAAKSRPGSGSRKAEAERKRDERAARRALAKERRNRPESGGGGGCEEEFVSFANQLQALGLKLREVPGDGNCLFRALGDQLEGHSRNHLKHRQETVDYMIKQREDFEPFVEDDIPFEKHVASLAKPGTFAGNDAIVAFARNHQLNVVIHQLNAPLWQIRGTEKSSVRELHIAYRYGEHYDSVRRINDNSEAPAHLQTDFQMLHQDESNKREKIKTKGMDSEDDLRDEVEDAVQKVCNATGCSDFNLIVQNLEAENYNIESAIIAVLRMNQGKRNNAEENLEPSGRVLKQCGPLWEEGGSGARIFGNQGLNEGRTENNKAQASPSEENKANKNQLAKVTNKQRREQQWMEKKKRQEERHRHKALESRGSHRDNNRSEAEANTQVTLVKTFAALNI
USP30 block: inhibitors of human USP30 deubiquitinase. actives 5.3% (n = 47,000). inhibition, % at 25 µM. purified USP30, Ub-rhodamine cleavage fluorescence. AID 1645860, 2021. Ubiquitin carboxyl-terminal hydrolase 30 (Homo sapiens), Q70CQ3
USP28 inh: inhibitors of human USP28 deubiquitinase. inhibition, % at 25 µM. AID 1645857, 2021. Ubiquitin carboxyl-terminal hydrolase 28 (Homo sapiens), Q96RU2. actives 3% (n = 47,000). purified USP28, Ub-rhodamine cleavage fluorescence, 30 min
Each line names hits and unclear results; the compound was inactive in the other large screens. Rule as the data show it: active = inhibition above about 30%; inactive = the rest.

O=C(COc1ccc(Cl)cc1Cl)Nc1ccc2sccc2c1	USP17 block 41, USP30 block 46
O=C(COc1ncnc2ccccc12)Nc1ccc2c(c1)OC1(CCCC1)O2	USP17 block 60
C[C@@H](C(=O)NCc1ccc(F)cc1)N1C(=O)N2CCc3c([nH]c4ccccc34)[C@@]2(C)C1=O	USP17 block 59, USP30 block 46, USP28 inh 36
COc1ccccc1N1CCN(C(=O)CCn2c(=O)[nH]c3ccccc3c2=O)CC1	none
COc1ccc(-c2nnc([C@H]3CCN(C(C)C)C3)o2)cc1	none
Cc1cccc(N2CCn3c2nc2c3c(=O)n(CCN3CCOCC3)c(=O)n2C)c1	USP30 block 37.5
COc1ccc2nc(N(Cc3ccncc3)C(=O)c3ccc(C)cc3)sc2c1	none
CCn1c(Cn2cccn2)nc2cc(NC(=O)CC(C)C)ccc21	none
O=C(NCCc1ccccc1)c1cn2cc(Cl)ccc2n1	none
CC(c1cc2ccccc2o1)N(C)c1ncnc2sccc12 (stereo not drawn)	USP28 inh 35
CCOc1cc2[nH]c(=O)n(CCCC(=O)NCc3ccco3)c(=O)c2cc1OCC	USP17 block 33
CCn1ncc(S(=O)(=O)Nc2ccn(Cc3ccccc3C)n2)c1C	none
Cc1cc(C)n(C(C)CC(=O)Nc2ccc(-c3nc4ccccc4[nH]3)cc2)n1 (stereo not drawn)	none
Cc1ccccc1CNC(=O)c1cc2occc2c(Nc2ccc(F)cc2)n1	none
Cc1nc(CNC(=O)c2ccc(-c3noc(C4CC4)n3)cc2)no1	none
Cc1cccc(NC(=O)Cn2cnc(-c3noc(-c4ccccc4)n3)c2)c1C	OTUD3 block 37, USP30 block 44, USP28 inh 39
O=C(c1cc(-c2ccncc2)n[nH]1)N1CCC(C(=O)N2CC=C(c3ccccc3)CC2)CC1	USP17 block 64
CCOc1ccccc1NC(=O)Cn1c(=O)n(CCC(=O)NCc2ccc3c(c2)OCO3)c(=O)c2sccc21	USP17 block 60.5 (no result: USP30 block, USP28 inh)
O=C(c1ccc(S(=O)(=O)N2CCCCC2)cc1)c1nnc(-c2ccc(Cl)cc2)o1	USP30 block 30
CC(C)C(NS(=O)(=O)c1ccccc1)C(=O)OCC(=O)Nc1ccc2c(c1)OCO2 (stereo not drawn)	none
CCc1nc2sc(C(C)C)nn2c1S(=O)(=O)N1CCCCCC1	USP30 block 35.6
Cc1nc2cc(C(=O)NCCC3=CCCCC3)ccc2n1-c1cccc(F)c1	USP30 block 73, USP28 inh 40
Cc1cn2nc(N3CCC(C4CCCCCN4S(C)(=O)=O)CC3)sc2n1 (stereo not drawn)	none
O=C(Nc1ccc(N2CCN(Cc3ccccc3)C2=O)nc1)C1CCC1	none
O=C(Oc1ccc2cc(Br)ccc2c1)c1ccncc1	USP30 block 35
CC(C)CCN1C[C@H]2C[C@H](C(=O)N3CCOCC3)[C@@H](C1)O2	none
COc1ccccc1C(=O)Nc1sc2c(c1-c1nc3ccccc3[nH]1)CCCC2	none
CCCCc1nc2sc3c(SCC(=O)Nc4cccc(C)c4)ncnc3c2c2c1CCC2	USP17 block 64
COc1ccc(OC)c(NC(=O)c2sccc2Oc2ccc(F)cc2[N+](=O)[O-])c1	USP30 block 30
Cc1cc(OCC(=O)Nc2ccccc2)nc(N2CCCC(C)C2)n1 (stereo not drawn)	USP17 block 31
CCOC(=O)c1cc2c(ccn2-c2ccc(F)cc2)n1CC(=O)NC1CCCCC1	none
COc1cccc(CSC2=NS(=O)(=O)c3ccccc3N2)c1	none
O=C(COC(=O)Cn1cnc2ccccc21)Nc1ccc2c(c1)OCCO2	USP28 inh 56
Cc1ccc(N2CCCn3c2nc2c3c(=O)n(CCN3CCOCC3)c(=O)n2C)cc1	USP30 block 33.6
CN(C)c1ccc(CNC(=O)CN2C(=O)CSc3cccn3-c3ccccc32)cc1	none
Cc1ccc(SCC(=O)Nc2sc3c(c2C(N)=O)CCN(C(C)C)C3)cc1	none
COc1ccc(CNC(=O)c2cc(OCc3ccc(C)cc3)nc3ccccc23)cc1	none (no result: USP30 block, USP28 inh)
Cc1cc(C(=O)N2CCCCC2)c2c(=O)n(Cc3cccc(F)c3)c(=O)n(C)c2n1	none
CN(C)c1cc(-n2cnc(C(=O)NCc3cccc(Cl)c3)c2)ncn1	USP17 block 42
COc1cc(S(=O)(=O)N2CCC(c3nc4c(nnn4Cc4ccc(F)cc4)c(=O)[nH]3)CC2)ccc1-n1cnnn1	USP17 block 32, USP30 block 47
COc1ccc(NC(=O)CCCCn2c(=O)[nH]c3ccccc3c2=O)cc1OC	none
Cc1ccc(S(=O)(=O)N(C)Cc2cc3cc(C)ccc3[nH]c2=O)cc1	USP17 block 57 (no result: USP30 block, USP28 inh)
O=C(C1CCN(S(=O)(=O)c2ccc(Cl)cc2)CC1)N1CCOCC1	none
COc1ccc(OC)c2c(C)cc(N3CC(C)CC(C)C3)nc12 (stereo not drawn)	USP17 block 96, OTUD3 block 30, USP30 block 43, USP28 inh 54
